From PubChem BioAssay AID504444 (National Center for Advancing Translational Sciences (NCATS), 2011)
Hit rate of the full screen: of about 360,000 compounds, about 7,500 (2.1%) were called active. Inconclusive results (about 20%) are left out. The sample holds actives, similar compounds and a random draw of the others, so the mix is not that of the screen. Values without a mark were called inactive. The call rests on the fitted dose curve; in most records, active means well fitted inhibition curve with a large enough effect; inconclusive means small, poorly fitted or top-dose-only effect, or effect the other way; inactive means flat fitted curve, though single readings scatter.

experiment: Nrf2 qHTS screen for inhibitors; conditions: A549 ARE-Fluc reporter, luciferase luminescence, 18-24 h; series mostly up to 46 µM; activity change, negative = inhibition: at the top concentration; further: nearly all actives have a fitted effect of over 60% in size
Outline: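 Cells were seeded and rested 2 h, then exposed to compounds for 18-24 h. CellTiter-Fluor was read first as a viability measure. BugLite was added 15 min before the final luminescent read of ARE-luciferase activity in A549 cells.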
On the % scale 0 is the no-effect control and ±100 the full control effect; potency means the concentration at half of the fitted maximal effect.

For `COc1ccc(C)cc1Nc1nc2ccccc2c2nnc(C)n12`, which “activity change, negative = inhibition” value is on record?
The value was 18.3%.

For `CCOC(=O)c1ccc(NC(=O)c2nc[nH]c2C(=O)NCc2ccccc2)cc1`, which “activity change, negative = inhibition” value is on record?
The value was -19.4%.

For `CCCSc1ncc(Cl)c(C(=O)Nc2sc3c(c2C(=O)NCCOC)CCCC3)n1`, which “activity change, negative = inhibition” value is on record?
Its value is -19.9%.

For `Cc1ccc(NC(=O)NC2CCCCC2)cc1S(=O)(=O)N1CCOCC1`, which “activity change, negative = inhibition” value is on record?
Its value is -20.2%.

With `O=C(Cn1cc(SCc2cccc(Cl)c2)c2ccccc21)N1CCCCC1` as the molecule, how does the “activity change, negative = inhibition” value read?
Its value is -21.2%.

For `C=CCNC(=O)c1cc2nc(C3CC3)cc(C(F)F)n2n1`, which “activity change, negative = inhibition” value is on record?
The value was -19.8%.

With `Cc1cccc(-n2nc3c(c2NC(=O)c2ccc(Br)o2)CSC3)c1C` as the molecule, how does the “activity change, negative = inhibition” value read?
The value was -10.6%.

For `CCc1ccc(OCCCn2c(CCCNC(=O)C3CCCCC3)nc3ccccc32)cc1`, which “activity change, negative = inhibition” value is on record?
The value was 0.143%.

Which “activity change, negative = inhibition” value does the source give for `CC(OC(=O)c1cc2ccccc2[nH]1)C(=O)N(C)c1ccccc1` (centres undefined) here?
Its value is -3.45%.

With `Cc1ccc(OCC(=O)NCCCNC(=O)c2cccnc2)cc1C` as the molecule, how does the Potency read?
Its Potency is 5.17 µM (active).

Which “activity change, negative = inhibition” value does the source give for `COc1cc2c(-c3ccc4c(c3)OCO4)c(-c3ccsc3)oc(=O)c2cc1OC` here?
The value was -4.58%.

For `Cn1c(=O)c2c(nc(NCCc3ccccc3)n2Cc2ccccc2Br)n(C)c1=O`, which “activity change, negative = inhibition” value is on record?
Its value is -3.57%.

For `COc1ccc2[nH]c3c(C)c4cc[n+](C)cc4c(C)c3c2c1`, which Potency is on record?
The Potency was 8.2 µM (active).

For `CC(C)[C@@H](C(=O)OCC(=O)c1ccc2c(c1)NC(=O)CO2)N1C(=O)c2ccccc2C1=O`, which “activity change, negative = inhibition” value is on record?
The value was -8%.

Which “activity change, negative = inhibition” value does the source give for `COc1ccc(NC(=O)C2CCCN(S(=O)(=O)c3cccc4cccnc34)C2)cc1OC` (centres undefined) here?
The value was -26.2%.

Which Potency does the source give for `Cc1cc(Br)ccc1NC(=O)c1cnc(N2CCN(c3ccccn3)CC2)c2ccccc12` here?
The Potency was 11.6 µM (active).

With `COc1ccc(CCC(=O)Nc2ccc(Cl)c(S(=O)(=O)N3CCOCC3)c2)cc1OC` as the molecule, how does the Potency read?
The Potency was 18.4 µM (active).

For `CC1CCCN(S(=O)(=O)c2ccc(C(=O)Nc3nnc(-c4ccncc4)o3)cc2)C1` (centres undefined), which Potency is on record?
The Potency was 8.2 µM (active).

Which “activity change, negative = inhibition” value does the source give for `Cc1onc(-c2ccccc2Cl)c1C(=O)OCC(=O)c1ccccc1` here?
Its value is -9.9%.

Which “activity change, negative = inhibition” value does the source give for `COc1ccc(CCNc2nc(-c3cccc(NC(C)=O)c3)cs2)cc1OC` here?
Its value is -6.15%.

With `CCOc1ccc(NC(=O)c2c(NC(=O)Cc3ccccc3)sc3c2CCCCC3)cc1` as the molecule, how does the “activity change, negative = inhibition” value read?
Its value is -17.2%.

With `CCN(c1ccccc1)S(=O)(=O)c1cccc(C(=O)NCc2ccccc2CN2CCOCC2)c1` as the molecule, how does the “activity change, negative = inhibition” value read?
The value was -3.62%.

Which “activity change, negative = inhibition” value does the source give for `O=C(/C=C/c1ccccc1)N/C(=C/c1ccccc1)C(=O)Nc1ccccc1O` here?
The value was 17.7%.

With `O=C(CCCCn1c(=O)c2ccccc2n(CC(=O)Nc2cccc(C(F)(F)F)c2)c1=O)NCc1ccc2c(c1)OCO2` as the molecule, how does the “activity change, negative = inhibition” value read?
Its value is -14.1%.

Which “activity change, negative = inhibition” value does the source give for `O=C(Nc1cccc(NC(=O)c2cccc(F)c2)c1)c1ccccc1` here?
The value was -21.7%.

With `O=c1ccn(Cc2ccccc2Cl)cc1` as the molecule, how does the “activity change, negative = inhibition” value read?
The value was 3.6%.

Which “activity change, negative = inhibition” value does the source give for `CN1CCN(c2ccc(NC(=O)c3cc(Cl)c4c(c3)OCCO4)cc2)CC1` here?
Its value is -2.22%.

Which “activity change, negative = inhibition” value does the source give for `COc1cc(CNCCN(C)C)ccc1OCc1c(F)cccc1Cl` here?
Its value is -10.3%.

Which “activity change, negative = inhibition” value does the source give for `NS(=O)(=O)c1ccc(CCNC(=O)Nc2ccc(Cl)cc2)cc1` here?
The value was -19.8%.

Which “activity change, negative = inhibition” value does the source give for `COc1ccc(NS(=O)(=O)c2cc(C(=O)Nc3ccccc3C(=O)O)ccc2C)cc1` here?
Its value is 12.1%.

With `Cc1nnc(SCC(=O)N2CCN(c3ccccc3)CC2)n1-c1ccccc1` as the molecule, how does the “activity change, negative = inhibition” value read?
The value was -13.8%.

For `NC1=NOC(=O)C1C1CCCCC1` (centres undefined), which “activity change, negative = inhibition” value is on record?
Its value is -7.5%.

Which “activity change, negative = inhibition” value does the source give for `CN(C)C(CNC(=O)c1cc2ccccc2o1)c1ccccc1` (centres undefined) here?
Its value is 9.12%.

With `CCOC(=O)C1CCN(c2ncnc3c2c(-c2ccccc2)cn3-c2ccc(C)cc2)CC1` as the molecule, how does the “activity change, negative = inhibition” value read?
Its value is 8.13%.

With `CCOC(=O)c1ccc(N2C(=O)c3n[nH]c(-c4ccco4)c3C2c2ccc(O)cc2)cc1` (centres undefined) as the molecule, how does the “activity change, negative = inhibition” value read?
The value was -16.7%.

Which “activity change, negative = inhibition” value does the source give for `CC[C@]12c3[nH]c4cc(CCC(=O)N(C)C)ccc4c3CCN1C(=O)[C@@H](CC(=O)NCC13CC4CC(CC(C4)C1)C3)C[C@@H]2C(=O)N1CCN(C(=O)C2CC2)CC1` here?
Its value is -6.58%.

For `CCOc1ccc(C2C(C(=O)Nc3ccc(Cl)cc3)=C(C)Nc3nc(C(F)(F)F)nn32)cc1` (centres undefined), which “activity change, negative = inhibition” value is on record?
Its value is -26.6%.

For `CCOC(=O)c1ccc(NC(=O)C2CC(=O)NC(=Nc3ccc(C)c(C)c3)S2)cc1` (centres undefined), which “activity change, negative = inhibition” value is on record?
Its value is 2.13%.

For `O=C(CSc1nnc2c(n1)[nH]c1ccccc12)NC1CCCCC1`, which Potency is on record?
The Potency was 3.66 µM (active).

With `CCOC(=O)c1ccc(CSc2nnc3cc(C)c4ccccc4n23)cc1` as the molecule, how does the “activity change, negative = inhibition” value read?
The value was 15%.

With `Cc1cc(C(=O)OCC(=O)N2C(C)CCCC2C)c2ccccc2n1` (centres undefined) as the molecule, how does the Potency read?
Its Potency is 18.4 µM (active).

Which “activity change, negative = inhibition” value does the source give for `CCOC(=O)C1=C(c2ccccc2)Nc2ncnn2C1c1ccc(Cl)cc1` (centres undefined) here?
Its value is -3.16%.

Which “activity change, negative = inhibition” value does the source give for `CC/C(=C\c1ccc(Cl)cc1)c1ccncc1` here?
The value was 10.8%.

For `Cc1nc2ccccc2c(C)c1C(=O)c1ccc(F)cc1`, which “activity change, negative = inhibition” value is on record?
Its value is 10%.
